# Experimental data as given in PubChem BioAssay (EPA / NIEHS).
# Records with an inconclusive call do not appear. Calls of active or inactive are those of the source. How the source made its calls, unless noted: active means hit-call score of the fitted dose curve at least 0.9, where 1 is the maximum; inactive means score below 0.9.
# Columns and labels:
# [1] = UKN5_HCS_SBAD2_cell_viability: Viability Assessment in the University of Konstanz (UKN) Leist Lab Neurite Outgrowth Assay in human iPSC-derived immature Dorsal Root Ganglia Neurons (UKN5) (AID 2284056)
# How it was run: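 iPSC-derived immature peripheral neurons (SBAD2) seeded on Matrigel with CHIR99021, SU5402 and DAPT, dosed 1 h later for 24 h. Viability from Hoechst H-33342 and calcein-AM live staining, high-content imaging; bidirectional fit versus DMSO.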
# [2] = UKN5_HCS_SBAD2_neurite_outgrowth: University of Konstanz (UKN) Leist Lab Neurite Outgrowth Assay in human iPSC-derived immature Dorsal Root Ganglia Neurons (UKN5) (AID 2284070); conditions: actives raise or lower the signal
# How it was run: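 SBAD2 neurons, 24 h compound treatment, calcein-AM neurite area via HCS imaging; DMSO baseline, gain or loss of signal.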
# [3] = UKN2_HCS_IMR90_neural_migration: University of Konstanz (UKN) Leist Lab Neural Crest Cell Migration Assay in human induced IMR90 Pluripotent Stem Cells (UKN2) (AID 2284204); conditions: actives raise or lower the signal
# How it was run: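 iPSC-derived IMR90 neural crest cells on PLO/laminin/fibronectin were seeded around silicone stoppers; after stopper removal, migration in N2-S medium with EGF and FGF ran 24 h before 24 h chemical exposure. Calcein-AM/Hoechst high-content imaging; bidirectional fit versus DMSO.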
# [4] = UKN4_HCS_LUHMES_neurite_outgrowth: University of Konstanz (UKN) Leist Lab Neurite Outgrowth Assay in human LUHMES cells (UKN4) (AID 2284206); conditions: actives raise or lower the signal
# How it was run: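 2-day-differentiated LUHMES, 24 h cpd exposure, live calcein-AM + H-33342 stain, HCS fluorescence imaging of neurite area; DMSO = baseline, bidirectional fit.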
# [5] = IUF_NPC1b_proliferation_BrdU_72hr: Leibniz Research Institute for Environmental Medicine (IUF) 72-hour Neural Progenitor Cell Bromodeoxyuridine (BrdU) Proliferation Assay (NPC1b) (AID 2284207)
# How it was run: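 hNPC spheres (primary, GW 16-19 fetal cortex), single sphere/well, EGF+FGF medium; 72 h compound, no renewal; BrdU pulse last 16 h; luminescent ELISA; activity vs DMSO baseline; growth-factor withdrawal as positive control.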
# [6] = IUF_NPC1a_proliferation_area_72hr: Leibniz Research Institute for Environmental Medicine (IUF) 72-hour Neural Progenitor Cell Proliferation Area Assay (NPC1a) (AID 2284208)
# How it was run: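 Proliferation read as increase in sphere area by phase-contrast imaging over 72 h continuous compound exposure (no renewal) of hNPC spheres grown with EGF/FGF at 37C, 5% CO2. Growth-factor withdrawal served as positive control; DMSO as baseline.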
# [7] = IUF_NPC1_viability_72hr: Viability Assessment at 72 hours in the Leibniz Research Institute for Environmental Medicine (IUF) Neural Progenitor Cell Proliferation Assay (NPC1) (AID 2284209)
# How it was run: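 Each well receives one 0.3 mm progenitor sphere from fetal brain cortex; test chemical is added at plating and left three days. Viability comes from alamar blue fluorescence, multiplexed with LDH and BrdU readouts in the same well.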
# [8] = UKN4_HCS_LUHMES_cell_viability: Viability Assessment in the University of Konstanz (UKN) Leist Lab Neurite Outgrowth Assay in human LUHMES cells (UKN4) (AID 2284232)
# How it was run: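 Human dopaminergic-model LUHMES neurons were exposed to chemicals for 24 h after a 2-day differentiation. Viability was scored by imaging Hoechst H-33342 staining, with activity fitted in both directions relative to DMSO controls.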
# [9] = UKN2_HCS_IMR90_cell_viability: Viability Assessment in the University of Konstanz (UKN) Leist Lab Neural Crest Cell Migration Assay in human induced IMR90 Pluripotent Stem Cells (UKN2) (AID 2284233);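 further: viability of neural crest cells differentiated from IMR90 iPSC measured by calcein-AM fluorescence imaging; cells exposed to compound for 24 h after a 24 h migration phase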
# How it was run: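 iPSC-derived (IMR90) neural crest cells seeded around silicone stoppers on PLO/laminin/fibronectin; after 24 h migration in N2-S with EGF/FGF, chemical added for 24 h. Calcein-AM/Hoechst stained 30 min, high-content imaged; bidirectional fit versus DMSO.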
# [10] = IUF_NPC2c_oligodendrocyte_migration_120hr: Leibniz Research Institute for Environmental Medicine (IUF) 120-hour Neural Progenitor Cell Migration Assay for Oligodendrocyte Migration (NPC2c) (AID 2284297);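 further: O4-positive oligodendrocyte migration distance divided by radial glia migration distance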
# How it was run: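 Exposure runs 5 days from differentiation onset at 37C, seven concentrations plus solvent control, DMSO at most 0.1%, applied to primary hNPC spheres on laminin. After fixation, O4 immunostaining gives oligodendrocyte distance from the sphere core, relative to radial glia migration.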
# [11] = IUF_NPC2a_radial_glia_migration_120hr: Leibniz Research Institute for Environmental Medicine (IUF) 120-hour Neural Progenitor Cell Migration Assay for Radial Glia Migration (NPC2a) (AID 2284298)
# How it was run: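 Migration distance in um, sphere core edge to migration-area edge, derived by nuclei-density algorithm from Hoechst images after 120 h compound exposure. Primary hNPC spheres differentiated on poly-D-lysine/laminin in N2 medium, 37C; medium half-replaced day 3.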
# [12] = IUF_NPC2a_radial_glia_migration_72hr: Leibniz Research Institute for Environmental Medicine (IUF) 72-hour Neural Progenitor Cell Migration Assay for Radial Glia Migration (NPC2a) (AID 2284299)
# How it was run: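 Migration out of plated human neural progenitor spheres is scored at 72 h as the distance in um from the sphere core edge to the edge of the migration area. Values are the mean of four manual measurements per well, normalised to DMSO.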
# [13] = IUF_NPC2b_neuronal_migration_120hr: Leibniz Research Institute for Environmental Medicine (IUF) 120-hour Neural Progenitor Cell Migration Assay for Neuron Migration (NPC2b) (AID 2284300)
# How it was run: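 TUBB3-positive neurons are imaged after 120 h of differentiation, and their mean distance from the sphere edge is normalised to radial glia migration. Single 0.3 mm fetal hNPC spheres on poly-D-lysine/laminin received 7 compound concentrations, ≤0.1% DMSO, refreshed at day 3.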
# [14] = IUF_NPC3_neuronal_differentiation_120hr: Leibniz Research Institute for Environmental Medicine (IUF) 120-hour Neuronal Differentiation Assay (NPC3) (AID 2284301)
# How it was run: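 Primary human fetal neural progenitor spheres (GW 16-19, 0.3 mm) plated on poly-D-lysine/laminin in N2 medium, exposed from day 0 for 120 h with half-medium refresh at day 3. TUBB3+ cells as percent of Hoechst nuclei in migration area; DMSO baseline.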
# [15] = IUF_NPC4_neurite_length_120hr: Leibniz Research Institute for Environmental Medicine (IUF) 120-hour Neuronal Morphology Assay for Neurite Length (NPC4) (AID 2284302)
# How it was run: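 Human fetal cortex (GW 16-19) neural progenitor spheres, 0.3 mm, were plated on poly-D-lysine/laminin in N2 differentiation medium and exposed from day 0 for 120 h, half-feeding at day 3. Mean TUBB3+ neurite length (µm) came from skeletonized images, relative to DMSO.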
# [16] = IUF_NPC4_neurite_area_120hr: Leibniz Research Institute for Environmental Medicine (IUF) 120-hour Neuronal Morphology Assay for Neurite Area (NPC4) (AID 2284305; active means hit-call score of the fitted dose curve at least 0.9, where 1 is the maximum)
# How it was run: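 Human fetal cortex-derived neural progenitor spheres (0.3 mm, GW 16-19) plated on poly-D-lysine/laminin in N2 differentiation medium and exposed from day 0 for 120 h across 7 concentrations plus solvent control. Neurite area is mean pixel area per TUBB3-positive neuron via skeletonization, analysed relative to DMSO.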
# [17] = IUF_NPC2-5_cytotoxicity_72hr: Cytotoxicity Assessment at 72 hours in the Leibniz Research Institute for Environmental Medicine (IUF) Neural Progenitor Cell Migration and Differentiation Assay for Cytotoxicity (NPC2-5) (AID 2284306; active means hit-call score of the fitted dose curve at least 0.9, where 1 is the maximum;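 further: LDH release into supernatant measured by resorufin fluorescence marking membrane damage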)
# How it was run: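 Human fetal (GW 16-19) neural progenitor spheres, 0.3 mm, plated on poly-D-lysine/laminin in N2 differentiation medium and exposed from day 0 to 7 concentrations plus solvent control (DMSO ≤0.1%). LDH-dependent resazurin-to-resorufin fluorescence in supernatant at 72 h.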
# [18] = IUF_NPC2-5_cytotoxicity_120hr: Cytotoxicity Assessment at 120 hours in the Leibniz Research Institute for Environmental Medicine (IUF) Neural Progenitor Cell Migration and Differentiation Assay (NPC2-5) (AID 2284307; active means hit-call score of the fitted dose curve at least 0.9, where 1 is the maximum;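 further: LDH released into supernatant as membrane damage marker via resorufin fluorescence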)
# How it was run: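 Membrane-integrity loss measured as LDH activity in medium supernatant via resazurin-to-resorufin fluorescence after 120 h exposure. hNPC spheres from GW 16-19 fetal cortex differentiated on poly-D-lysine/laminin, 37C, medium half-refreshed day 3; seven concentrations, DMSO max 0.1%.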
# [19] = IUF_NPC2-5_cell_number_120hr: Cell Number Assessment at 120 hours in the Leibniz Research Institute for Environmental Medicine (IUF) Neural Progenitor Cell Migration and Differentiation Assay (NPC2-5) (AID 2284308);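 further: count of Hoechst-stained nuclei in migration zone around plated human neural progenitor spheres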
# How it was run: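 Counting of all Hoechst-stained nuclei in the migration area at 120 h, versus DMSO control. Primary hNPC spheres differentiated on poly-D-lysine/laminin in N2 medium at 37C, dosed from day 0 (7 concentrations, DMSO ≤0.1%), half-refed day 3.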
# [20] = IUF_NPC2-5_viability_120hr: Viability Assessment at 120 hours in the Leibniz Research Institute for Environmental Medicine (IUF) Neural Progenitor Cell Migration and Differentiation Assay (NPC2-5) (AID 2284312)
# How it was run: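 Human fetal (GW 16-19) neural progenitor spheres of 0.3 mm were plated on poly-D-lysine/laminin in N2 differentiation medium and exposed from day 0 for 120 h, with half-medium refresh at day 3. Viability was read as alamar blue resazurin-to-resorufin fluorescence against DMSO.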
# [21] = IUF_NPC1_cytotoxicity_72hr: Cytotoxicity Assessment at 72 hours in the Leibniz Research Institute for Environmental Medicine (IUF) Neural Progenitor Cell Proliferation Assay (NPC1) (AID 2284332; active means hit-call score of the fitted dose curve at least 0.9, where 1 is the maximum;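 further: rising LDH signal means more cytotoxicity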)
# How it was run: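 hNPC spheres (fetal brain, gestational week 16-19) grown under proliferative EGF/FGF conditions, pH 7.2-7.6, were treated continuously for 72 h. Cytotoxicity came from LDH-coupled resazurin fluorescence in each well's supernatant.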
# [22] = Tanguay_ZF_120hpf_MUSC: Oregon State University Tanguay Lab 120 Hour Post-fertilization zebrafish Assay for Muscle Malformation (AID 2284401)
# How it was run: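 Dechorionated Tropical 5D wild-type zebrafish embryos exposed statically from 6 to 120 hpf at 28C, one per well, in 0.64% DMSO. Muscle malformation scored present/absent by brightfield microscopy at 120 hpf, fitted against DMSO.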
structure (smiles),measurement,setting,value
O=C1N[C@@H]2C(=C[C@H](O)[C@@H](O)[C@H]2O)c2cc3c(c(O)c21)OCO3,AC50,[1],30.3 nM (active)
same,AC50,[2],32.7 nM (active)
same,AC50,[3],47 nM (active)
same,AC50,[4],45.6 nM (active)
same,AC50,[5],21.6 nM (active)
same,AC50,[6],23.7 nM (active)
same,AC50,[7],38.3 nM (active)
same,AC50,[8],256 nM (active)
same,AC50,[9],218 nM (active)
same,outcome,[10],inactive
same,AC50,[11],37 nM (active)
same,AC50,[12],45 nM (active)
same,outcome,[13],inactive
same,AC50,[14],11.1 nM (active)
same,AC50,[15],14.8 nM (active)
same,AC50,[16],9.33 nM (active)
same,outcome,[17],inactive
same,AC50,[18],13.1 nM (active)
same,AC50,[19],26.7 nM (active)
same,AC50,[20],24.2 nM (active)
same,outcome,[21],inactive
OCCCC(F)(F)C(F)(F)C(F)(F)C(F)(F)C(F)(F)C(F)(F)C(F)(F)F,outcome,[22],inactive
COC(=O)CCC(F)(F)C(F)(F)C(F)(F)C(F)(F)F,outcome,[22],inactive
O=S(=O)(Cl)C(F)(F)C(F)(F)C(F)(F)C(F)(F)C(F)(F)C(F)(F)C(F)(F)C(F)(F)F,outcome,[22],inactive
O=C(O)C(F)(F)C(F)(F)C(F)(F)C(F)(F)C(=O)O,outcome,[22],inactive
O=C(O)C(F)(F)C(F)(F)C(F)(F)C(=O)O,outcome,[22],inactive
FC(F)(F)C(F)(F)CNCC(F)(F)C(F)(F)F,outcome,[22],inactive
O=C(O)CCC(F)(F)C(F)(F)C(F)(F)F,outcome,[22],inactive
Clc1cc(Cl)c(-c2cc(Cl)c(Cl)c(Cl)c2Cl)cc1Cl,outcome,[1],inactive
same,outcome,[2],inactive
same,AC50,[3],5570 nM (active)
same,AC50,[4],14200 nM (active)
same,AC50,[8],19100 nM (active)
same,AC50,[9],13300 nM (active)
OCC(F)(F)C(F)(F)C(F)(F)C(F)(F)C(F)(F)C(F)(F)C(F)(F)C(F)(F)CO,outcome,[22],inactive
